Measured values as given in the supplement of paper PMC8728848.
Many of the other results were omitted from the sample, so the strongest signals are more common in it than they were.

Columns and labels:
Assay in all cases: glycan array binding signal (z-score within array); higher = stronger binding
Conditions in all cases: glycan notation: IUPAC condensed, linker removed
[1] = target: Fuc(a1-2)Gal
Procedure, shortened: (§1)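 The binding signal is a Z-score computed within each array. Data were drawn from 3228 arrays in the Consortium for Functional Glycomics database, restricted to those with a known protein sequence. Scores were averaged over arrays of the same protein sequence at different concentrations or buffers, and over linkers, and negative values can be taken as non-binding.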

[2] = target: Fuc(a1-2)Gal(b1-4)GlcNAc(b1-3)Gal(b1-4)GlcNAc
Procedure, shortened: as §1

[3] = target: Fuc(a1-2)Gal(b1-4)GlcNAc6S
Procedure, shortened: as §1

[4] = target: Fuc(a1-2)GlcNAc
Procedure, shortened: as §1

[5] = target: Fuc(a1-2)[Gal(a1-3)]Gal(b1-4)[Fuc(a1-3)]GlcNAc
Procedure, shortened: as §1

[6] = target: Fuc(a1-2)[GalNAc(a1-3)]Gal(b1-4)[Fuc(a1-3)]GlcNAc
Procedure, shortened: as §1

[7] = target: Fuc(a1-3)[Gal3S(b1-4)]GlcNAc6S
Procedure, shortened: as §1

[8] = target: Gal(a1-4)Gal(b1-4)Gal
Procedure, shortened: as §1

[9] = target: Gal(b1-3)Gal
Procedure, shortened: as §1

[10] = target: Gal(b1-3)GalNAc(b1-3)Gal(b1-4)GlcNAc
Procedure, shortened: as §1

[11] = target: Gal(b1-3)[Neu5Ac(b2-6)]GlcNAc
Procedure, shortened: as §1

[12] = target: Gal(b1-4)Glc
Procedure, shortened: as §1

[13] = target: Gal(b1-4)Glc6S
Procedure, shortened: as §1

[14] = target: Gal(b1-4)GlcNAc(b1-6)[Gal(b1-3)]GalNAc
Procedure, shortened: as §1

[15] = target: Gal3S(b1-4)GlcNAc6S
Procedure, shortened: as §1

[16] = target: Gal3S6S(b1-4)GlcNAc
Procedure, shortened: as §1

[17] = target: Gal3S6S(b1-4)GlcNAc6S
Procedure, shortened: as §1

[18] = target: GalNAc(a1-3)Gal
Procedure, shortened: as §1

[19] = target: Glc(b1-6)Glc
Procedure, shortened: as §1

[20] = target: Man(a1-2)Man(a1-3)Man
Procedure, shortened: as §1

[21] = target: Neu5Ac(a2-3)Gal(b1-3)[Fuc(a1-4)]GlcNAc(b1-3)Gal(b1-4)[Fuc(a1-3)]GlcNAc
Procedure, shortened: as §1

[22] = target: Neu5Ac(a2-3)Gal(b1-4)GlcNAc6S
Procedure, shortened: as §1

[23] = target: Neu5Ac(a2-3)Gal(b1-4)[Fuc(a1-3)]GlcNAc(b1-3)Gal(b1-4)[Fuc(a1-3)]GlcNAc(b1-3)Gal(b1-4)[Fuc(a1-3)]GlcNAc
Procedure, shortened: as §1

[24] = target: Neu5Ac(a2-6)Gal(b1-4)Glc
Procedure, shortened: as §1

[25] = target: Neu5Ac(a2-8)Neu5Ac(a2-8)Neu5Ac(a2-3)[GalNAc(b1-4)]Gal(b1-4)Glc
Procedure, shortened: as §1

[26] = target: Neu5Ac(b2-6)Gal(b1-4)GlcNAc
Procedure, shortened: as §1

[27] = target: Fuc(a1-2)Gal(b1-3)GalNAc(b1-3)Gal(b1-4)Glc
Procedure, shortened: as §1

[28] = target: Fuc(a1-2)[GalNAc(a1-3)]Gal
Procedure, shortened: as §1

[29] = target: Gal(a1-2)Gal
Procedure, shortened: as §1

[30] = target: Gal(b1-4)GlcNAc(b1-3)Gal(b1-4)GlcNAc
Procedure, shortened: as §1

[31] = target: Gal(b1-4)GlcNAc(b1-3)Gal(b1-4)[Fuc(a1-3)]GlcNAc(b1-3)Gal(b1-4)[Fuc(a1-3)]GlcNAc
Procedure, shortened: as §1

[32] = target: Gal(b1-4)GlcNAc(b1-6)[Gal(b1-3)]GlcNAc
Procedure, shortened: as §1

[33] = target: Gal6S(b1-4)Glc6S
Procedure, shortened: as §1

[34] = target: Glc(a1-4)Glc
Procedure, shortened: as §1

[35] = target: Kdn(a2-3)Gal(b1-3)GlcNAc
Procedure, shortened: as §1

[36] = target: Man(a1-2)Man(a1-2)Man(a1-3)[Man(a1-2)Man(a1-3)[Man(a1-2)Man(a1-6)]Man(a1-6)]Man(b1-4)GlcNAc(b1-4)GlcNAc
Procedure, shortened: as §1

[37] = target: Man(a1-2)Man(a1-2)Man(a1-6)[Man(a1-3)]Man
Procedure, shortened: as §1

[38] = target: Man(a1-2)Man(a1-3)[Man(a1-2)Man(a1-6)]Man
Procedure, shortened: as §1

[39] = target: Man(a1-2)Man(a1-3)[Man(a1-3)[Man(a1-6)]Man(a1-6)]Man(b1-4)GlcNAc(b1-4)GlcNAc
Procedure, shortened: as §1

[40] = target: Neu5Ac(a2-3)Gal
Procedure, shortened: as §1

[41] = target: Neu5Ac(a2-3)Gal(b1-3)GlcNAc6S
Procedure, shortened: as §1

[42] = target: Neu5Ac(a2-3)Gal(b1-3)[Neu5Ac(a2-3)Gal(b1-4)]GlcNAc
Procedure, shortened: as §1

[43] = target: Neu5Ac(a2-3)Gal(b1-4)GlcNAc(b1-3)Gal(b1-4)GlcNAc
Procedure, shortened: as §1

[44] = target: Neu5Ac(a2-3)Gal(b1-4)[Fuc(a1-3)]GlcNAc6S
Procedure, shortened: as §1

[45] = target: Neu5Ac(a2-6)Gal(b1-4)GlcNAc(b1-2)Man(a1-3)[Neu5Ac(a2-6)Gal(b1-4)GlcNAc(b1-2)Man(a1-6)]Man(b1-4)GlcNAc(b1-4)GlcNAc
Procedure, shortened: as §1

[46] = target: Neu5Gc(a2-3)Gal(b1-3)GlcNAc
Procedure, shortened: as §1

[47] = target: Gal(b1-3)GalNAc(b1-3)Gal(b1-4)Glc
Procedure, shortened: as §1

[48] = target: Gal(b1-3)GalNAc(b1-4)Gal(b1-4)Glc
Procedure, shortened: as §1

[49] = target: Gal(b1-4)GlcNAc
Procedure, shortened: as §1

[50] = target: Gal(b1-4)GlcNAc(b1-3)Gal(b1-4)Glc
Procedure, shortened: as §1

[51] = target: Gal(b1-4)GlcNAc(b1-3)Gal(b1-4)GlcNAc(b1-3)Gal(b1-4)GlcNAc
Procedure, shortened: as §1

[52] = target: GalNAc(b1-4)GlcNAc
Procedure, shortened: as §1

[53] = target: GlcNAc(a1-3)Gal(b1-4)GlcNAc
Procedure, shortened: as §1

[54] = target: GlcNAc(a1-6)Gal(b1-4)GlcNAc
Procedure, shortened: as §1

[55] = target: GlcNAc(b1-3)Gal
Procedure, shortened: as §1

[56] = target: GlcNAc(b1-3)Gal(b1-3)GalNAc
Procedure, shortened: as §1

[57] = target: GlcNAc(b1-6)Gal(b1-4)GlcNAc
Procedure, shortened: as §1

[58] = target: Man(a1-2)Man(a1-2)Man(a1-3)Man
Procedure, shortened: as §1

[59] = target: Neu5Gc(a2-3)Gal(b1-4)GlcNAc
Procedure, shortened: as §1

B1: FBG3 (Homo sapiens), Q9H4M3 (protein)
chain: MAVGNINELPENILLELFTHVPARQLLLNCRLVCSLWRDLIDLVTLWKRKCLREGFITEDWDQPVADWKIFYFLRSLHRNLLHNPCAEEGFEFWSLDVNGGDEWKVEDLSRDQRKEFPNDQVKKYFVTSYYTCLKSQVVDLKAEGYWEELMDTTRPDIEVKDWFAARPDCGSKYQLCVQLLSSAHAPLGTFQPDPATIQQKSDAKWREVSHTFSNYPPGVRYIWFQHGGVDTHYWAGWYGPRVTNSSITIGPPLP
[1]
  glycan array binding signal (z-score): 0.149
[2]
  glycan array binding signal (z-score): -0.582
[3]
  glycan array binding signal (z-score): 0.121
[4]
  glycan array binding signal (z-score): -0.096
[5]
  glycan array binding signal (z-score): 0.034
[6]
  glycan array binding signal (z-score): 0.422
[7]
  glycan array binding signal (z-score): 1.94
[8]
  glycan array binding signal (z-score): -0.387
[9]
  glycan array binding signal (z-score): -0.052
[10]
  glycan array binding signal (z-score): -0.569
[11]
  glycan array binding signal (z-score): -0.544
[12]
  glycan array binding signal (z-score): 0.009
[13]
  glycan array binding signal (z-score): 0.065
[14]
  glycan array binding signal (z-score): -0.478
[15]
  glycan array binding signal (z-score): 2.99
[16]
  glycan array binding signal (z-score): 1.73
[17]
  glycan array binding signal (z-score): 7.93
[18]
  glycan array binding signal (z-score): -0.033
[19]
  glycan array binding signal (z-score): 1.71
[20]
  glycan array binding signal (z-score): -0.171
[21]
  glycan array binding signal (z-score): 0.235
[22]
  glycan array binding signal (z-score): -0.064
[23]
  glycan array binding signal (z-score): -0.514
[24]
  glycan array binding signal (z-score): -0.34
[25]
  glycan array binding signal (z-score): 0.271
[26]
  glycan array binding signal (z-score): -0.75

B2: CVNH0 (Neurospora crassa), Q7S6U4 (protein)
chain: GSHIGPYMSFHVTAEDARIEVRDNRTILFARLRREDGEWNDASYELDQIIGNNDGHFQWGGQNFTETAEDIRFHPKEGAAEQPILRARLRDCNGEFHDRDVNLTEIVENVNGEFQAKF
[1]
  glycan array binding signal (z-score): -0.372
[27]
  glycan array binding signal (z-score): 3.75
[28]
  glycan array binding signal (z-score): -0.436
[29]
  glycan array binding signal (z-score): -0.423
[30]
  glycan array binding signal (z-score): -0.427
[31]
  glycan array binding signal (z-score): -0.186
[32]
  glycan array binding signal (z-score): -0.381
[33]
  glycan array binding signal (z-score): -0.362
[34]
  glycan array binding signal (z-score): -0.391
[35]
  glycan array binding signal (z-score): -0.44
[36]
  glycan array binding signal (z-score): 3.89
[37]
  glycan array binding signal (z-score): 3.68
[38]
  glycan array binding signal (z-score): 4.06
[39]
  glycan array binding signal (z-score): -0.376
[40]
  glycan array binding signal (z-score): -0.431
[41]
  glycan array binding signal (z-score): 0.204
[42]
  glycan array binding signal (z-score): -0.411
[43]
  glycan array binding signal (z-score): -0.351
[23]
  glycan array binding signal (z-score): -0.226
[44]
  glycan array binding signal (z-score): -0.433
[45]
  glycan array binding signal (z-score): -0.408
[46]
  glycan array binding signal (z-score): -0.433

B3: TbCVNHOa (Tuber borchii), Q5MK11 (protein)
chain: GSHIGPYMSYADSSRNAVLTNGGRTLRAECRNADGNWVTSELDLDTCIGNPNGFLGWGMQNFSHSSEDIKLEEGGRKLTCRPKTVDGGFRERQGIDLNRIQNVNGRLVFQ
[1]
  glycan array binding signal (z-score): -0.262
[27]
  glycan array binding signal (z-score): 3.46
[47]
  glycan array binding signal (z-score): 5.6
[48]
  glycan array binding signal (z-score): -0.271
[12]
  glycan array binding signal (z-score): -0.264
[49]
  glycan array binding signal (z-score): -0.238
[50]
  glycan array binding signal (z-score): 2.73
[51]
  glycan array binding signal (z-score): -0.058
[52]
  glycan array binding signal (z-score): -0.239
[53]
  glycan array binding signal (z-score): -0.293
[54]
  glycan array binding signal (z-score): -0.292
[55]
  glycan array binding signal (z-score): -0.283
[56]
  glycan array binding signal (z-score): -0.222
[57]
  glycan array binding signal (z-score): -0.247
[58]
  glycan array binding signal (z-score): 3.86
[59]
  glycan array binding signal (z-score): -0.209
